Assay outcomes: PubChem BioAssay, Sanford-Burnham Center for Chemical Genomics
CYP2C19 inhib – human CYP2C19 inhibition; P33261; CYP2C19 Supersomes, luciferin-H EGE luminescence, 30 min; inhibition, % at 5 µM; 96,000 tested, 21% active; AID 778;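 active = CYP2C19 inhibition above a set limit at 5 µM in the primary screen, cut at about 50% in these data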;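 also: plate controls were negative control wells for no effect and 2.5 mM tranylcypromine positive control for full effect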
CYP2C9 inh – blocks human cytochrome P450 2C9; P11712; CYP2C9 Supersomes, luciferin-H conversion, luminescence; inhibition, % at 5 µM; 96,000 tested, 20% active; AID 777;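 active = blocking of liver enzyme CYP2C9 beyond about 50% at 5 µM, limit read from the data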
CYP2C9 act – CYP2C9 (human) activation; P11712; activation factor at 5 µM; 96,000 tested, 1.4% active; recombinant CYP2C9, luciferin-H conversion, luminescence; active compounds read high; factor 1 = untreated enzyme, 0 = blocked;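 active = activation factor of 2 or more for CYP2C9 at a 5 µM dose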;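 also: 0 = sulfaphenazole-blocked wells and 1 = vehicle-only wells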
Mac1 fbg enh – increases human CD11b/CD18 adhesion to fibrinogen; P05107+P11215; K562 CD11b/CD18 adhesion to fibrinogen, ATPlite luminescence; activation, % at 10 µM; 93,000 tested, 0.07% active; AID 1499;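 active = 10 µM primary screen giving 50% or more activity, confirmed by 40% or more on retest at that dose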
CD11b adhes inh – blocks human CD11b/CD18 adhesion to fibrinogen | 93,000 tested, 0.54% active | AID 1497 | P05107+P11215 | inhibition, % at 10 µM | K562 CD11b/CD18 adhesion to fibrinogen, ATPlite luminescence; Mn2+ added to activate the integrin;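 active = primary inhibition of 50% or more at 10 µM, then 40% or more on retest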
CYP2C19 activ – cytochrome P450 2C19 (human) activation; recombinant CYP2C19, luciferin-H EGE luminescence; active compounds read high; 0 = fully inhibited enzyme, 1 = untreated enzyme; activation factor at 5 µM; 96,000 tested, under 10 active;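 active = activation factor of at least 2 at 5 µM in the primary screen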;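 also: 0 = wells with 2.5 mM tranylcypromine and 1 = vehicle-only wells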
* hit, by the source's call; . = no result shown. An excerpt weighted towards active compounds, which were near 28% of everything screened.

SMILES	CYP2C19 inhib	CYP2C9 inh	CYP2C9 act	Mac1 fbg enh	CD11b adhes inh	CYP2C19 activ
S=C(Nc1ccc2c(c1)OCO2)NC1CCN(Cc2ccccc2)CC1	18	5	0.9	-1	2	0.8
O=C1CCC(=O)N1CN(C(=O)c1ccco1)c1ccccc1	2	1	1	-2	-9	1
COc1ccc(NC(=O)c2cccc(Cn3cc(Br)cn3)c2)cn1	71*	78*	0.2	-1	2	0.3
CN(CC(=O)N1CCc2ccccc21)S(=O)(=O)c1cccs1	89*	-199	3*	-2	5	0.1
CC(C)(C)C1=Nn2c(nnc2-c2ccccc2F)SC1	78*	43	0.6	-2	-1	0.2
O=C(O)CSc1nnc(CNc2ccc(Cl)cc2)n1Cc1ccccc1	-6	-12	1.1	0	7	1.1
O=C(/C=C/c1ccccc1)N1CCN(c2ccccn2)CC1	48	53*	0.5	.	.	0.5
CCOC(=O)/C(C#N)=C1/SC(CC)C(=O)N1c1ccc(C)cc1 (stereo unspecified)	91*	55*	0.4	-5	-28	0.1
Cc1cc(NC(=O)Cn2c(=O)n(Cc3ccccc3)c(=O)c3ccccc32)no1	23	18	0.8	-1	-10	0.8
COc1ccc(-c2nc(Cn3c(SCc4ccccc4F)nc4ccncc43)c(C)o2)cc1	97*	73*	0.3	-1	-5	0
CCCCNC(=O)CNC(=O)c1cccs1	30	14	0.9	-5	-10	0.7
Cc1c(C(=O)NCCC2=CCCCC2)cccc1[N+](=O)[O-]	25	-2	1	3	16	0.7
CCOC(=O)N1CCN(C(=O)c2cc3cc(Br)ccc3oc2=O)CC1	13	2	1	-1	-7	0.9
